The source made the active and inactive calls. Unless noted, the rule behind the calls is not given here.

The source of these data is PubChem BioAssay.

A short description of assay [1]: compounds binding Alexa647 anti-His antibody – biochemical, small-molecule microarray, 635 nm fluorescence, artefact control for SMM control protein annotation, primary screen (AID 1128).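 Note: score merges feature fluorescence with signal-to-noise for each printed compound spot.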 The following applies: higher = more signal.
Assay [2] concerns Human papillomavirus type 1a E7 protein (residues 1-88). Kind of assay: HPV1a E7 small-molecule binders, primary screen, biochemical, small-molecule microarray, residues 1-88, 635 nm (AID 1129). The following applies: small-molecule microarray binding, fluorescence 635 nm; higher = more signal.
Assay [3] deals with Focal adhesion kinase 1 (Homo sapiens) (UniProt Q05397). The assay can be described thus: PTK2 protein binding on printed compound slides – biochemical, small-molecule microarray, 635/667 nm fluorescence, BSA, DTT, primary screen (AID 1130).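 Note: composite of spot emission at 667 nm and signal to noise over triplicate slides.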 Particulars: 635 nm fluorescence, higher = more signal.
Sequence of Focal adhesion kinase 1 (Homo sapiens) (Q05397 whole entry, looked up): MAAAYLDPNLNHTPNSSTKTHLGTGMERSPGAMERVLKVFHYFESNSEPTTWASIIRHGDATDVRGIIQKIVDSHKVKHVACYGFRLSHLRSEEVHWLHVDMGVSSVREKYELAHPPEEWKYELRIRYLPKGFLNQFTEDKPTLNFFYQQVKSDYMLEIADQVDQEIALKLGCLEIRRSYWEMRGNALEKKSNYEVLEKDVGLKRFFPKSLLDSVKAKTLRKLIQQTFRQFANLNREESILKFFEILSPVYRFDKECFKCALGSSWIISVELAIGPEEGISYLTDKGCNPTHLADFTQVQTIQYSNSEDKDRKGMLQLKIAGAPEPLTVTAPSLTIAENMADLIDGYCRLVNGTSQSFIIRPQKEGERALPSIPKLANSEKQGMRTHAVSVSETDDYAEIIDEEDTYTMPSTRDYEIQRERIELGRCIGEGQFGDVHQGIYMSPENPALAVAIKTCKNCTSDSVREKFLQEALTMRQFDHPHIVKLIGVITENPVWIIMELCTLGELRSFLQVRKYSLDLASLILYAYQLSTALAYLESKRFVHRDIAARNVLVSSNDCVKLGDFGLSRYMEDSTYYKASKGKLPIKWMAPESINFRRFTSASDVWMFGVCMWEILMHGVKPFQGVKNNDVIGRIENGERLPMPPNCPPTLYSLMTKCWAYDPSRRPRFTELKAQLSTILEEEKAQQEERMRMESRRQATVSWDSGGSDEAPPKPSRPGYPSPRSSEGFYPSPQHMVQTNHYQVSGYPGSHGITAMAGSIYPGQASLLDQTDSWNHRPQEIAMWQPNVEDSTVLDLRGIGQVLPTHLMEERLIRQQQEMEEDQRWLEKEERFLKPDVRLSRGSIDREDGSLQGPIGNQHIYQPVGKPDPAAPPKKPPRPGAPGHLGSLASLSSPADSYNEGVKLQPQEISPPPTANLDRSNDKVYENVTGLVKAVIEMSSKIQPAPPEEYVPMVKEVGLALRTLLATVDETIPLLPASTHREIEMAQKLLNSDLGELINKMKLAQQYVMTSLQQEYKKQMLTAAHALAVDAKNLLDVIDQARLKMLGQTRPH
Assay [4] deals with Fibrinogen (Alexa647-labelled). Kind of assay: Alexa647-fibrinogen binding to printed small molecules – biochemical, small-molecule microarray, 635/667 nm fluorescence, artefact control for SMM control-protein annotation, profiling panel (AID 1131).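 Note: z-score merges 667 nm fluorescence with per-spot signal-to-noise over triplicate slides.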 The following applies: fibrinogen-A647 binding fluorescence, higher = more signal.
For assay [5], the target named is Follistatin (Homo sapiens) (UniProt P19883). The assay can be described thus: FST protein binding to printed compounds – biochemical, small-molecule microarray, 635/667 nm fluorescence, primary screen (AID 1132). The following applies: 635 nm fluorescence, higher = more signal.
Sequence of Follistatin (Homo sapiens) (P19883 whole entry, looked up): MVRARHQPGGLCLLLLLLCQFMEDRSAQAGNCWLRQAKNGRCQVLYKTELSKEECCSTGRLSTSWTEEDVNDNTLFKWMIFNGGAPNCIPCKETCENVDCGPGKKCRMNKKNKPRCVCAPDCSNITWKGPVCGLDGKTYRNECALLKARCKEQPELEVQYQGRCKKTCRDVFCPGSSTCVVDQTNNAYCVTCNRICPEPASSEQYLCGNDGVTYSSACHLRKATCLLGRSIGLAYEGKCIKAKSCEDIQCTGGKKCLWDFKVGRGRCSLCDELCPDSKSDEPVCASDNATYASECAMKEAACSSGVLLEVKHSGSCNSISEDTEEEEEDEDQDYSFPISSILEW
Assay [6] has as its target Fibroblast growth factor 2 (Homo sapiens) (UniProt P09038). The assay can be described thus: basic fibroblast growth factor binding to printed compounds – biochemical, small-molecule microarray, 635/667 nm fluorescence, primary screen (AID 1133). Particulars: FGF2, fluorescence 635/667, higher = more signal.
Assay [7] can be described thus: JC-1 mitochondrial potential readout, lung cancer cells – cell-based, A549, JC-1 fluorescence, basal, 24 h, 100 nL, profiling panel (AID 1138).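 Note: A549 lung adenocarcinoma cells under basal conditions with no added stimulus; test concentration not given here.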 The following applies: higher = more signal.
The next assay has as its system Lefty1. The assay can be described thus: Lefty1 protein binding to printed compounds – biochemical, small-molecule microarray, 635/667 nm fluorescence, primary screen (AID 1139). The following applies: fluorescence 635/667, higher = more signal.
In assay [8] the test system is wheat germ agglutinin (Triticum aestivum), Alexa647-labelled. The assay can be described thus: Alexa647-WGA lectin binding to printed small molecules – biochemical, small-molecule microarray, 635/667 nm fluorescence, artefact control for SMM control-protein annotation, profiling panel (AID 1140).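 Note: score merges 667 nm feature emission with signal to noise over triplicate slides.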 Particulars: WGA-A647 binding, 635 nm fluorescence, higher = more signal.

Assay [9] deals with Luciferin 4-monooxygenase (Photinus pyralis) (UniProt P08659). Kind of assay: inhibition of purified Photinus pyralis luciferase – biochemical, luminescence, purified enzyme, 2006 set, primary screen (AID 1141).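 Note: cell-free assay with purified firefly luciferase at 100 ng per well in PBS; test concentration not given here.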 Particulars: purified firefly luciferase, SteadyGlo luminescence, 30 min; higher = more signal, called active from +8 up or from −8 down.
Sequence of Luciferin 4-monooxygenase (Photinus pyralis) (P08659 whole entry, looked up): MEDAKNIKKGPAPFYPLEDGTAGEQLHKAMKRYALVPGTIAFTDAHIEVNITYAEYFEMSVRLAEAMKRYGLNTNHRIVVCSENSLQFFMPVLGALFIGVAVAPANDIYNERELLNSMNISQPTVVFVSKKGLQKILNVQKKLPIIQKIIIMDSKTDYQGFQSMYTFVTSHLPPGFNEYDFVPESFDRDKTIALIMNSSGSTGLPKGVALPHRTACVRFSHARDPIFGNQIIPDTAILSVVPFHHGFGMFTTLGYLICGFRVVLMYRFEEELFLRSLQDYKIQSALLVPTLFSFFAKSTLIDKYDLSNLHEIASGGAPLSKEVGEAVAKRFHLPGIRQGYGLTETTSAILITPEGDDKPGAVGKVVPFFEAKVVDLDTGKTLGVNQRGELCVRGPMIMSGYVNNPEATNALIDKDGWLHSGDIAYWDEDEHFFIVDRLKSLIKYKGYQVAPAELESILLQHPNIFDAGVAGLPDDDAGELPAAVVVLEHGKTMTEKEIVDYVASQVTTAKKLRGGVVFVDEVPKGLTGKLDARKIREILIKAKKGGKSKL
Assay [10] relates to Wnt5a (protein binding on small-molecule microarray). The assay can be described thus: small molecules binding Wnt5a protein – biophysical, small-molecule microarray, 635/667 nm fluorescence, primary screen (AID 1142).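 Note: fluorescence read at 667 nm with signal to noise per printed feature.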 Particulars: 635 nm fluorescence, higher = more signal.
The nature of assay [11]: ATP-based viability of Huh7 replicon cells – cell-based, CellTiter-Glo luminescence, basal, 48 h, cytotoxicity control for HCV replication inhibitor project, primary screen (AID 1143).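 Note: Huh7 hepatoma cells carrying a hepatitis C replication reporter with no stimulus; test concentration not given here.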 Particulars: higher = more signal, called active from +8 up or from −8 down. A general note: A replicon is a self-replicating genome or part of one, used to study replication in cells.
Assay [12] in a line: Pseudomonas biofilm growth suppression – PAO1 strain, BacTiter-Glo luminescence, LB-PBS, primary screen (AID 1144). Particulars: P. aeruginosa PAO1 biofilm, 12 h, higher = more signal.
Assay [13] is described as follows: basal CRE-LacZ reporter activity in PC12 – cell-based, unstimulated, primary screen (AID 1145). Particulars: no forskolin, luminescence, 4.5 h, higher = more signal, called active from +8 up or from −8 down.
Assay [14] can be described thus: forskolin-driven CRE-LacZ activity in PC12 – cell-based, CRE-LacZ reporter, forskolin-stimulated, primary screen (AID 1146).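 Note: PC12 cells with 6xCRE LacZ reporter stimulated by forskolin 10 µM; beta-galactosidase reporter signal reflecting CREB driven transcription.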 Particulars: luminescence, 4.5 h, higher = more signal, called active from +8 up or from −8 down.
In assay [15] the target is Streptavidin (Streptomyces avidinii) (UniProt P22629). The assay can be described thus: compounds binding control protein streptavidin – biophysical, small-molecule microarray, 635/667 nm fluorescence, artefact control for SMM compound annotation, primary screen (AID 1147).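 Note: signal reflects streptavidin binding to arrayed compounds as a control protein.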 Particulars: higher = more signal.
Sequence of Streptavidin (Streptomyces avidinii) (P22629 whole entry, looked up): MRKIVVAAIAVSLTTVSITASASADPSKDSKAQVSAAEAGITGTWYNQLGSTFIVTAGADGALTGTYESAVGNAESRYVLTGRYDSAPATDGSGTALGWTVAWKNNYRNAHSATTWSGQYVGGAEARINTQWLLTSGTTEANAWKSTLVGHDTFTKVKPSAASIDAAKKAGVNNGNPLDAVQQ
Assay [16] is described as follows: probe aInhba binding on compound microarray – biochemical, small-molecule microarray, 635/667 nm fluorescence, primary screen (AID 1148).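 Note: score merges 667nm spot fluorescence with signal-to-noise for antibody binding to printed compounds.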 Particulars: higher = more signal.
For assay [17], the target named is Torsin-1A (Homo sapiens) (UniProt O14656). The assay can be described thus: TOR1A wild-type binding on microarray – cell lysate, small-molecule microarray, lysate, 635/667 nm, primary screen (AID 1149). The following applies: COS7 hTOR1A-WT lysate, 635 nm fluorescence, higher = more signal.
Sequence of Torsin-1A (Homo sapiens) (O14656 whole entry, looked up): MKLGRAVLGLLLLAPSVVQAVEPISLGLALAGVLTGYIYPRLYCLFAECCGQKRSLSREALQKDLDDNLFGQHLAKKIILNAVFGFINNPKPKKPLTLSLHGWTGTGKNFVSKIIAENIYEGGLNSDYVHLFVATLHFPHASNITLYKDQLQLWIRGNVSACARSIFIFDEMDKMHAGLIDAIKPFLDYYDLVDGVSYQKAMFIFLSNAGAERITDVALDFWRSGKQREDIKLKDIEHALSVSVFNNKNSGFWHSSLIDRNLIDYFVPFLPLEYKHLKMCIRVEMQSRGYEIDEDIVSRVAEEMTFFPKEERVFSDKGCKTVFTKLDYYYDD
Assay [18] has the same target. The assay can be described thus: torsin A mutant lysate binding on microarrays – cell lysate, small-molecule microarray, COS7 lysate, 635/667 nm fluorescence, primary screen (AID 1150).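 Note: score pools 667 nm emission and signal to noise measuring lysate protein binding.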 Particulars: COS7 hTOR1A mutant lysate, 635 nm fluorescence, higher = more signal.
Assay [19] deals with Sonic hedgehog protein (Shh). Kind of assay: Sonic hedgehog microarray binding compounds – biochemical, small-molecule microarray, 635/667 nm fluorescence, primary screen (AID 1151).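 Note: Shh protein binding to compounds spotted on small-molecule microarray slides; score combines spot fluorescence intensity with signal-to-noise across triplicate slides.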 The following applies: 635 nm fluorescence, higher = more signal.

Sequence of Fibroblast growth factor 2 (Homo sapiens) (P09038 whole entry, looked up): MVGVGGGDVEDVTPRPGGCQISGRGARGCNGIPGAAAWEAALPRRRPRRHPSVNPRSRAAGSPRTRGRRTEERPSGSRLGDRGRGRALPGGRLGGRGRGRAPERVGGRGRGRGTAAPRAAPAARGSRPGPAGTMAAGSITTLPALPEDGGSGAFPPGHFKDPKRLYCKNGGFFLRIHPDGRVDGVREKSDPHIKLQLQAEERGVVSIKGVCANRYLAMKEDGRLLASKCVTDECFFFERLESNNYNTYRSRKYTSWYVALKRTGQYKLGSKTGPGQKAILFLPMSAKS

Consider `CN1C=C(C(=O)OCCS(C)(=O)=O)C(C(=O)OCCS(C)(=O)=O)=CC(CCCO)=CC1c1ccc(CN2CCCC2)cc1` (stereo not given), for which the composite z-score in assay [1] was 1.29; in assay [2], 1.26; in assay [3], 0.666; in assay [4] it was 0.894; in assay [5], 1.06; in assay [6], 0.546. The composite z-score in the assay on Lefty1 was determined as 1.23; in [8], 0.837; in [10], 0.531; in [15] it was 1.24; in assay [16] it was 0.253; in the assay with Torsin-1A (Homo sapiens) [17], 0.244. In addition, the figures for the composite z-score (with Torsin-1A (Homo sapiens) [18]; in assay [19]) were 1.19 and 1.06, respectively. In addition, the z-score was 3.43 in assay [7]; -2.16 (inactive) in assay [9]; -0.209 (inactive) in [11]; 0.356 (inactive) in [12]; 5.05 (inactive) in assay [13]; -0.267 (inactive) in assay [14].

With `CN(C)CCCNC(=O)[C@@H]1c2ccccc2C(=O)N(C2Cc3ccccc3C2)[C@H]1c1ccc(CO)cc1`, the composite z-score is 0.0265 in [1]; 1.11 in assay [2]; 0.726 in [3]; 0.784 in assay [4]; 0.27 in assay [5]; -0.139 in assay [6]. Further, the composite z-score with Lefty1 was -0.199; in assay [8], 0.164; in assay [10], -0.128; in assay [15], 0.359; in assay [16], 0.217; with Torsin-1A (Homo sapiens) [17], 0.798. Besides, the composite z-score is 0.802 in the assay with Torsin-1A (Homo sapiens) [18] and 0.318 in assay [19]. The z-score in [7] is 2.07; in [9], -0.825 (inactive); in [11], -0.701 (inactive); in assay [12], 0.491 (inactive); in assay [13], -0.502 (inactive); in [14], -1.14 (inactive).

As for `COc1ccc([Si](C)(C)[C@H]2[C@H](CCn3cc([C@H](O)c4ccccc4)nn3)O[C@@]3(C(=O)N(c4ccccc4)c4ccccc43)[C@@H]2C)cc1`, the composite z-score is 0.448 in assay [1]; -0.431 in assay [2]; -0.4 in assay [3]; -0.651 in assay [4]; 1.24 in assay [5]; 0.195 in [6]. Moreover, the composite z-score with Lefty1 is 1.51; in assay [8], 0.428; in assay [10], 0.04; in assay [15], -0.265; in assay [16], -0.0087; in the assay with Torsin-1A (Homo sapiens) [17] it was 0.96. The composite z-score with Torsin-1A (Homo sapiens) [18] is -0.242; in [19], 1.97. For the same compound, the z-score is 0.903 in assay [7]; 0.687 (inactive) in assay [9]; -4.47 (inactive) in assay [11]; 0.674 (inactive) in assay [12]; 0.236 (inactive) in assay [13]; 0.115 (inactive) in [14].

Consider `COC(=O)[C@@]1(Cc2ccc(OC)cc2)[C@H]2c3cc(C(=O)N(C)C)n(Cc4ccsc4Br)c3C[C@H]2CN1C(=O)c1ccccc1`, for which the composite z-score in assay [1] was 1.74; in assay [2], 1.09; in assay [3], 0.957; in [4], 0.862; in assay [5], -0.244; in assay [6], -0.29. Moreover, the composite z-score was -0.538 in the assay on Lefty1; 0.669 in [8]; 0.286 in assay [10]; 0.705 in assay [15]; 0.571 in [16]; -0.0008 with Torsin-1A (Homo sapiens) [17]. Further, the composite z-score stood at 0.808 with Torsin-1A (Homo sapiens) [18] and 0.105 in assay [19]. Further, the z-score was 0.292 in [7]; 1.05 (inactive) in [9]; -0.21 (inactive) in assay [11]; 0.00572 (inactive) in assay [12]; 0.597 (inactive) in assay [13]; 0.217 (inactive) in assay [14].

Take `CC(C)CNC(=O)[C@@H]1c2ccccc2C(=O)N(C(C)C)[C@H]1c1ccc(CO)cc1`: the composite z-score was -0.306 in [1]; -0.341 in assay [2]; -0.155 in assay [3]; -1.18 in assay [4]; 0.659 in assay [5]; 0.427 in assay [6]. In addition, the composite z-score was -0.481 in the assay with Lefty1; 0.775 in assay [8]; 0.0274 in assay [10]; -1.16 in assay [15]; -0.0986 in [16]; 1.13 with Torsin-1A (Homo sapiens) [17]. Moreover, the composite z-score is 0.0411 with Torsin-1A (Homo sapiens) [18] and 0.35 in [19]. For the same compound, the z-score in assay [7] is 0.484; in assay [9] it was -0.207 (inactive); in assay [11], -1.93 (inactive); in assay [12], -0.753 (inactive); in assay [13], -0.179 (inactive); in assay [14], -0.739 (inactive).
